Assay results: PubChem BioAssay AID1159580 (chemical genetic matrix, 2015)
Hit rate of the full screen: of about 5,500 compounds, about 2,000 (36%) were called active. Another 18% or so got no clear call; they are omitted. No stated cut-off is given here; in the data, active means normalized growth mostly below about 0.91 (no sharp cut-off); inconclusive means no clear call, values can overlap the other calls; inactive means mostly above about 0.92. This is one part of the list.

Experiment: chemical genetic growth profiling, strain panel (AID 1159580);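 further: tested at 20 µM; growth read once vehicle control cultures reached saturation at 30 °C; 1 = growth at the plate median or of vehicle wells; lower values mean less growth of the strain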
Details: S. cerevisiae deletion strains, growth OD
[1] = locus YAR019C, strain CDC15, hits give low values
[2] = locus YBL105C, strain PKC1, hits give low values
[3] = locus YBR135W, strain CKS1, hits give low values
[4] = locus YBR136W, strain MEC1, hits give low values
[5] = locus YBR160W, strain CDC28, hits give low values
[6] = locus YDL017W, strain CDC7, hits give low values
[7] = locus YDL028C, strain MPS1, hits give low values
[8] = locus YDL101C, strain DUN1, hits give low values
[9] = locus YDL108W, strain KIN28, hits give low values
[10] = locus YDL132W, strain cdc53, hits give low values
[11] = locus YDL214C, strain PRR2, hits give low values
[12] = locus YDR052C, strain DBF4, hits give low values
[13] = locus YDR054C, strain cdc34, hits give low values
[14] = locus YDR226W, strain ADK1, hits give low values
[15] = locus YDR477W, strain SNF1, hits give low values
[16] = locus YER123W, strain YCK3, hits give low values
[17] = locus YER133W, strain GLC7, hits give low values
[18] = locus YFL009W, strain cdc4, hits give low values
[19] = locus YFL029C, strain CAK1, hits give low values
[20] = locus YFR003C, strain YPI1, hits give low values
[21] = locus YFR019W, strain FAB1, hits give low values
[22] = locus YFR028C, strain CDC14, hits give low values
[23] = locus YGR040W, strain KSS1, hits give low values
[24] = locus YGR052W, strain FMP48, hits give low values
[25] = locus YGR092W, strain DBF2, hits give low values
[26] = locus YHR030C, strain SLT2, hits give low values
[27] = locus YHR079C, strain IRE1, hits give low values
[28] = locus YHR082C, strain KSP1, hits give low values
[29] = locus YHR205W, strain SCH9, hits give low values
[30] = locus YIL147C, strain SLN1, hits give low values
[31] = locus YJL095W, strain BCK1, hits give low values
[32] = locus YJL128C, strain PBS2, hits give low values
[33] = locus YJL157C, strain FAR1, hits give low values
[34] = locus YJR016C, strain ILV3, hits give low values
[35] = locus YJR066W, strain TOR1 (second series), hits give low values
[36] = locus YJR066W, strain TOR1, hits give low values
[37] = locus YKL048C, strain ELM1, hits give low values
[38] = locus YKL067W, strain YNK1, hits give low values
[39] = locus YKL101W, strain HSL1, hits give low values
[40] = locus YKL193C, strain SDS22, hits give low values
[41] = locus YKL203C, strain TOR2, hits give low values
[42] = locus YLR113W, strain HOG1, hits give low values
[43] = locus YLR133W, strain CKI1, hits give low values
[44] = locus YLR403W, strain SFP1, hits give low values
[45] = locus YML070W, strain DAK1, hits give low values
[46] = locus YMR001C, strain CDC5, hits give low values
[47] = locus YMR205C, strain PFK2 (second series), hits give low values
[48] = locus YMR277W, strain FCP1, hits give low values
[49] = locus YNL006W, strain LST8, hits give low values
[50] = locus YNL020C, strain ARK1, hits give low values
[51] = locus YNL161W, strain CBK1, hits give low values
[52] = locus YNL183C, strain NPR1, hits give low values
[53] = locus YNL207W, strain RIO2, hits give low values
[54] = locus YNL222W, strain SSU72, hits give low values
[55] = locus YNL307C, strain MCK1 (second series), hits give low values
[56] = locus YOL078W, strain AVO1, hits give low values
[57] = locus YOL136C, strain PFK27, hits give low values
[58] = locus YOR061W, strain CKA2, hits give low values
[59] = locus YOR119C, strain RIO1, hits give low values
[60] = locus YOR231W, strain MKK1, hits give low values
[61] = locus YOR329C, strain SCD5, hits give low values
[62] = locus YPL031C, strain PHO85, hits give low values
[63] = locus YPL153C, strain RAD53, hits give low values
[64] = locus YPL204W, strain HRR25, hits give low values
[65] = locus YPL209C, strain IPL1, hits give low values
[66] = locus YPL256C, strain CLN2, hits give low values
[67] = locus YPR025C, strain CCL1, hits give low values
[68] = locus YPR106W, strain ISR1, hits give low values
[69] = locus YPR111W, strain DBF20, hits give low values
[70] = strain NNK1, hits give low values
[71] = strain TSCII, hits give low values

Measured: normalized growth

CN(NC(=S)Nc1cc(Cl)ccc1Cl)c1ccc(C(F)(F)F)cc1[N+](=O)[O-]
inactive: [1] 0.972 | [2] 0.972 | [3] 0.982 | [4] 0.97 | [5] 0.979 | [6] 0.972 | [7] 0.985 | [8] 0.969 | [9] 0.969 | [10] 0.97 | [11] 0.946 | [12] 0.965 | [13] 0.97 | [14] 0.984 | [15] 0.964 | [16] 0.893 | [17] 0.949 | [18] 0.977 | [19] 0.979 | [20] 0.973 | [21] 0.977 | [22] 0.978 | [23] 0.96 | [24] 0.96 | [25] 0.825 | [27] 0.785 | [28] 1.03 | [29] 0.886 | [30] 0.971 | [31] 0.885 | [32] 0.929 | [33] 0.915 | [34] 0.971 | [35] 0.915 | [36] 0.973 | [37] 0.938 | [38] 0.953 | [39] 0.964 | [40] 0.952 | [41] 0.99 | [43] 0.929 | [44] 0.929 | [45] 0.922 | [46] 0.971 | [47] 0.967 | [48] 0.972 | [49] 0.974 | [50] 0.897 | [51] 0.977 | [52] 0.972 | [53] 0.976 | [54] 0.982 | [55] 0.932 | [56] 0.974 | [57] 0.903 | [58] 0.907 | [59] 1.04 | [60] 0.847 | [61] 0.97 | [62] 0.937 | [63] 0.942 | [64] 0.911 | [65] 0.977 | [67] 0.981 | [68] 0.981 | [69] 0.959 | [70] 0.951 | [71] 0.968
active: [26] 0.711 | [42] 0.74 | [66] 0.762

FC(F)(F)c1ccc(NC(=S)Nc2ccc(C(F)(F)F)cc2Cl)c(Cl)c1
active: [26] 0.83 | [42] 0.836
inactive: [1] 0.964 | [2] 0.969 | [3] 0.955 | [4] 0.969 | [5] 0.948 | [6] 0.965 | [7] 0.952 | [8] 0.993 | [9] 0.946 | [10] 0.949 | [11] 0.921 | [12] 0.979 | [13] 0.976 | [14] 0.936 | [15] 0.938 | [16] 0.902 | [17] 0.933 | [18] 0.921 | [19] 0.968 | [20] 0.955 | [21] 0.932 | [22] 0.953 | [23] 0.929 | [24] 0.937 | [25] 0.911 | [27] 0.948 | [28] 0.926 | [29] 0.919 | [30] 0.962 | [31] 0.919 | [32] 0.956 | [33] 0.928 | [34] 0.966 | [35] 0.95 | [36] 0.886 | [37] 0.946 | [38] 0.907 | [39] 0.898 | [40] 0.954 | [41] 1.03 | [43] 0.923 | [44] 0.949 | [45] 0.902 | [46] 0.961 | [47] 0.929 | [48] 0.944 | [49] 0.961 | [50] 0.887 | [51] 0.967 | [52] 0.929 | [53] 0.948 | [54] 0.95 | [55] 0.888 | [56] 0.955 | [57] 0.908 | [58] 0.911 | [59] 0.954 | [60] 0.92 | [61] 0.971 | [62] 0.945 | [63] 0.927 | [64] 0.916 | [65] 0.972 | [66] 0.929 | [67] 0.966 | [68] 0.956 | [69] 0.929 | [70] 0.959 | [71] 0.97
